This is one part of a sample in which hits are shown more often than they occur.
Glyco luc inh: blocks N-linked glycosylation in D54 reporter cells. D54 ERlucT glycosylation luciferase reporter, 24 h; percent of 100 nM tunicamycin response. reporter increase, % at 12.5 µM. 0.23% of 360,000 active;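 active means mean luciferase reporter signal, scaled so untreated is 0 and the glycosylation-blocking control 100, at or above a set limit in every replicate; inconclusive means mean reaches the limit but not every replicate does; inactive means mean below the limit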;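 further: luciferase carries N-glycosylation sites so blocking glycosylation raises the light; 0% = median of neutral control wells and 100% = median of 100 nM tunicamycin wells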
PglD inh: inhibitors of Campylobacter jejuni PglD acetyltransferase. inhibition, % at 12.5 µM. purified PglD enzyme, DTNB colorimetric CoA detection. 0.098% of 360,000 active; in the data active means inhibition above about 16%, passing the limit was not always enough; inconclusive means no clear call, values can overlap the other calls
DENV2 CPE rescue: DENV2-induced cell death inhibition; DENV2-infected cells, cytopathic effect rescue, plate reader; CPE inhibition, % at 9.99 µM; 1.7% of 350,000 active; AID 651640; in the data active means CPE inhibition above about 20%, passing the limit was not always enough; inconclusive means no clear call, values can overlap the other calls; tested in BHK-21 cells;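 further: 0% = median of neutral control wells and 100% = median of positive control wells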
Rtt109 Vps75: blocks Candida albicans Rtt109/Vps75 acetyltransferase activity. Q5AAJ8. purified Rtt109/Vps75, ThioGlo CoA-SH fluorescence, 4 h. inhibition, % at 34.9 µM. 0.16% of 330,000 active;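 active means inhibition of at least 50% in every replicate; inconclusive means best replicate reaches 50% inhibition but some replicates fall short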
Target sequence (Q5AAJ8 whole entry, looked up): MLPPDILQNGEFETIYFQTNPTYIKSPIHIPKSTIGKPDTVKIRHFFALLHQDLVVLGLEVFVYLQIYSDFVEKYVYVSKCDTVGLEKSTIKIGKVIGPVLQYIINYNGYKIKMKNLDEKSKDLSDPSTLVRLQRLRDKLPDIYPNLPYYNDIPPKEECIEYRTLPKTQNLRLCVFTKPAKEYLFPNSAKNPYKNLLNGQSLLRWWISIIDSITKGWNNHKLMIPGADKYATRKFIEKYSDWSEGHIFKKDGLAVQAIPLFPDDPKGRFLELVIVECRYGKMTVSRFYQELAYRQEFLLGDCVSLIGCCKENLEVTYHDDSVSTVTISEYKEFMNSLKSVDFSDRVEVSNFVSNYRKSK
The depositor's hits bear a star; ? = inconclusive; · = not tested or not shown.

SMILES	Glyco luc inh	PglD inh	DENV2 CPE rescue	Rtt109 Vps75
CO[C@H]1CN(C)C(=O)c2cc(NC(=O)CC(F)(F)F)ccc2OC[C@@H](C)N(C(=O)C2CC2)C[C@H]1C	·	·	38*	·
C#CCOCCOCCOCCNc1nc(N2CCOCC2)nc(N2CCN(C(=O)[C@H](CCCN=C(N)N)n3cc(C(N)[C@@H](C)CC)nn3)CC2)n1 (some centres undefined)	4	-4	119*	?
CN(C)C(=O)c1ccc(-c2ccc(C3[C@H]4CNC[C@@H]3N4C(=O)NC3CCCCC3)cc2)cc1 (some centres undefined)	·	·	-8	·
CO[C@@H]1CN(C)C(=O)c2ccc(NS(=O)(=O)c3cccc(F)c3)cc2OC[C@H](C)N(Cc2cc(F)ccc2F)C[C@H]1C	·	0	4	·
C[C@H]1CN([C@@H](C)CO)C(=O)c2cccc(NS(=O)(=O)c3ccccc3)c2O[C@H]1CN(C)Cc1ccc(C(F)(F)F)cc1	·	0	78*	·
Cc1ccc(C(O)c2ncc(-c3ccc4ccccc4c3)[nH]2)cc1 (centres undefined)	-2	-2	76*	·
c1ccc(COc2ccc(-c3cc4nc(NCCOc5ccccc5)ccn4n3)cc2)cc1	-3	0	-1	·
Cc1ncc([N+](=O)[O-])n1Cc1ccccc1	1	1	50*	-6
C/C=C/c1ccc([C@H]2[C@H](CO)N(C(C)=O)C23CN(S(C)(=O)=O)C3)cc1	·	·	17	·
C[C@H]1CN([C@@H](C)CO)C(=O)c2cccc(NS(=O)(=O)c3cccs3)c2O[C@@H]1CN(C)C(=O)NC1CCCCC1	·	0	5	·
C=CCOC(=O)[C@@H]1[C@H]2C(=O)O[C@H](c3ccccc3)[C@H](c3ccccc3)N2[C@H](c2ccc(OCCOC(=O)[C@@H]3C[C@@H]4C(=O)N[C@@H](Cc5ccccc5)C(=O)N4[C@@H]3c3ccc(O)cc3)cc2)[C@@]12C(=O)Nc1ccc(I)cc12	·	1	-5	·
C[C@@H]1CN([C@@H](C)CO)C(=O)Cc2cc(NC(=O)CCCCCC(=O)Nc3ccccc3N)ccc2O[C@H]1CN(C)Cc1ccc(C(F)(F)F)cc1	·	-3	50*	·
COc1cc(/C=N/NC(=O)c2cc(-c3cccn3C)n[nH]2)cc(OC)c1OC	68*	0	·	11
COc1ccccc1NC(=O)N[C@H]1CC[C@H](CCNS(=O)(=O)c2ccccc2)O[C@@H]1CO	·	-5	2	·
C[C@H]1O[C@H](O[C@H]2[C@H](O[C@@H]3CC[C@@]4(C)C(CC[C@]5(C)C4CC=C4[C@@H]6CC(C)(C)CC[C@]6(C(=O)O[C@@H]6O[C@H](CO)[C@@H](O)[C@H](O)[C@H]6O)CC[C@]45C)C3(C)C)O[C@H](C(=O)O)[C@@H](O)[C@@H]2O)[C@@H](O)[C@@H](O)[C@@H]1O (some centres undefined)	0	2	109*	18
CCCC#Cc1cnc2c(c1)C(=O)N([C@H](C)CO)C[C@H](C)[C@@H](CN(C)C(=O)Cc1ccccc1)O2	·	1	-4	·
Cc1cc(=O)oc2c(C)c(OC(C)C(=O)NC(Cc3c[nH]c4ccc(O)cc34)C(=O)O)ccc12 (centres undefined)	-2	0	77*	0
Cc1noc(C)c1S(=O)(=O)Nc1ccc2c(c1)C(=O)N([C@@H](C)CO)C[C@@H](C)[C@@H](CN(C)S(=O)(=O)c1cn(C)cn1)OCCCC[C@H](C)O2	·	-1	-3	·
C[C@H](CO)N1C[C@H](C)[C@@H](CN(C)C(=O)C2CC2)Oc2cc(C#Cc3ccccc3)ccc2S1(=O)=O	·	-4	174*	·
CC(=O)Nc1ccc(NC(=O)c2ccccc2CCc2ccccc2)cc1	-6	·	1	-4
CCCCCCCCC(=O)O	0	3	·	·
CCCN1C[C@H](C)[C@@H](OC)CN(C)C(=O)c2ccc(NC(=O)Nc3c(C)noc3C)cc2OC[C@H]1C	·	0	21*	·
O=C(C[C@H]1CC[C@H]2[C@@H](COC[C@@H](O)CN2Cc2nccs2)O1)NCc1ccc(Oc2ccccc2)cc1	·	-1	-6	·
O=C(Cc1ccccn1)c1ccccc1	1	3	50*	-6
Cc1noc(C)c1COc1ccc(C(=O)NNC(=O)c2ccccc2)cc1	23	·	-7	-6
SMILES	Glyco luc inh	PglD inh	DENV2 CPE rescue	Rtt109 Vps75
CN(C)C(=O)C[C@H]1C[C@@H]2c3cc(NC(=O)NC4CCCC4)ccc3O[C@@H]2[C@H](CO)O1	·	-2	-1	·
CO[C@@H]1CN(C)C(=O)c2cc(NC(C)=O)ccc2OC[C@@H](C)N(Cc2ccccc2F)C[C@H]1C	·	-4	10	·
COc1ccc(C(=O)CSc2nnc(-c3cc4ccccc4cc3O)n2Cc2ccco2)cc1	33*	2	·	12
C[C@H]1CN([C@@H](C)CO)C(=O)c2cc(-c3cccnc3)cnc2O[C@H]1CN(C)C	·	3	73*	·
O=C(c1ccc2nccnc2c1)N1CCN(c2ccccc2)CC1	0	5	35*	-15
COc1cc(/C=C/C(=O)NC(=O)c2ccccc2O)ccc1OC(C)=O	-1	8	73*	13
COc1ccc(COCC23N=C4SCc5ccccc5C(=O)N4[C@H](c4ccccc4O2)[C@H]3COC(=O)c2ccccc2)cc1	·	-1	12	·

Compound activity (PubChem)
